Eight compounds from PubChem BioAssay (Tox21) can be followed below.

Several values for one entry are separate records, joined by “and”; a condition that tells them apart may be missing. Equal values may be shown once. Inconclusive results are not listed. A structure can be active in one record and inactive in another. Activity calls are given as the source filed them. Unless noted, calls come from the whole dose curve; as a rule, active = well fitted curve in the direction sought with a large enough effect in the repeat runs; inconclusive = weak or mixed curves; inactive = no such curve, though single readings can be large; an effect the other way counts as inactive or inconclusive.

Assay [1] in a line: qHTS assay for small molecule agonists of the p53 signaling pathway (AID 651631; calls by dose curve; note: nearly all actives have a fitted effect of over 15% in size). The method in brief: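 Agonist mode screen using a stably integrated beta-lactamase gene under p53 response elements in HCT-116 cells. Compound exposure lasts 16 h at 37 °C; fluorescence intensity is measured following 2 h FRET substrate loading.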
Background: Quantitative high-throughput screening tests each substance at several concentrations.

Assay [2] in a line: qHTS assay for small molecules that induce genotoxicity in human embryonic kidney cells expressing luciferase-tagged ATAD5 (AID 651632). Note: nearly all actives have a fitted effect of over 15% in size. The method in brief: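 ATAD5-luc HEK293T, 2,000 cells/well; cpd or DMSO pin-transferred; 16 hr, 37C/5% CO2; Amplite 30 min RT; luminescence.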
Assay [3] in a line: qHTS assay for small molecule agonists of the p53 signaling pathway - cell viability (AID 651633; calls by dose curve;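 note: p53RE-bla HCT reporter cells with a stable beta-lactamase p53 reporter; series mostly up to about 83 µM; nearly all actives have a fitted effect of over 30% in size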). The method in brief: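 p53RE-bla cells were treated with compound for 16 hours at 37 C. Cytotoxicity was then measured as CellTiter-Glo luminescence after 30 min at room temperature.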
Assay [4] can be described thus: qHTS assay for small molecules that induce genotoxicity in human embryonic kidney cells expressing luciferase-tagged ATAD5 - cell viability (AID 651634; calls by dose curve; note: nearly all actives have a fitted effect of over 25% in size). The procedure, abridged: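 Fluorescence from CellTiter-Fluor, reporting protease activity within live cells, served as the viability read-out. HEK293T cells carrying luciferase-tagged ATAD5 had been treated with compound for 15.5 hr at 37C.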

Assay [5] in a line: qHTS assay for small molecule disruptors of the mitochondrial membrane potential (AID 720635). Note: potency is the fitted concentration of half-maximal effect. The procedure, abridged: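 HepG2 cells exposed to compound 1 hr at 37C, then Mito-MPS dye 30 min. Ratio read of aggregate (540/590 nm) versus monomer (490/535 nm) fluorescence.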
Assay [6] in a line: qHTS assay to test for compound auto fluorescence at 590 nm (red) in HepG2 cells (AID 720674). The procedure, abridged: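 HepG2 cells, 2,000 per well in MEM with 10% FBS, attached overnight at 37 C, then got 23 nL compound or DMSO. After 1 hr at 37 C, 5% CO2, red fluorescence was read at 540/590 nm against Rose Bengal sodium as reference.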
A short description of assay [7]: qHTS assay to test for compound auto fluorescence at 535 nm (green) in HepG2 cells (AID 720675).
The nature of assay [8]: qHTS assay to test for compound auto fluorescence at 460 nm (blue) in HEK293 cells (AID 720678). The procedure, abridged:
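Blue-channel (Ex/Em 405/460 nm) intensity measured in HEK293 cultures after overnight compound exposure at 37C; signal expressed relative to triamterene. Cells plated 2,000 per well in 10% dialyzed FBS medium and allowed 4-5 hr to attach.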

A short description of assay [9]: qHTS assay to test for compound auto fluorescence at 590 nm (red) in HEK293 cells (AID 720679). The procedure, abridged: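 Red-channel autofluorescence (Ex/Em 540/590 nm; Rose Bengal sodium reference) was measured after overnight 37C, 5% CO2 exposure of attached HEK293 cells, 2,000 per well in medium with 10% dialyzed FBS.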
A short description of assay [10]: qHTS assay to test for compound auto fluorescence at 535 nm (green) in HEK293 cells (AID 720680).
Assay [11] in a line: qHTS assay to test for compound auto fluorescence at 460 nm (blue) in HEK293 cell free culture (AID 720681). The procedure, abridged:
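Compounds were added to cell-free DMEM with 10% FBS and fluorescence read directly. The blue channel used 405 nm excitation and 460 nm emission, with triamterene as the reference fluorophore.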

Assay [12] in a line: qHTS assay to test for compound auto fluorescence at 535 nm (green) in HEK293 cell free culture (AID 720682). The method in brief: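 No cells present: wells hold DMEM supplemented with 10% FBS, into which compound or vehicle is pinned. Green emission is then recorded (485 nm excitation, 535 nm emission) and scaled to fluorescein.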
Assay [13] is described as follows: qHTS assay to test for compound auto fluorescence at 590 nm (red) in HEK293 cell free culture (AID 720683). The method in brief:
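Cell-free wells of DMEM with 10% FBS received compound, and intrinsic fluorescence was read at excitation/emission 540/590 nm. Values expressed as equivalence to Rose Bengal sodium.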

Assay [14] is described as follows: qHTS assay to test for compound auto fluorescence at 590 nm (red) in HepG2 cell free culture (AID 720684). The method in brief:
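Compound was pinned into wells holding MEM with 10% FBS and no cells, and red fluorescence was read at Ex/Em 540/590 nm. Signal is expressed as auto fluorescence equivalency relative to Rose Bengal sodium.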

The nature of assay [15]: qHTS assay to test for compound auto fluorescence at 460 nm (blue) in HepG2 cell free culture (AID 720685). The method in brief:
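Compound (23 nL) or DMSO pinned into cell-free MEM with 10% FBS; blue fluorescence read at 405/460 nm excitation/emission, expressed as auto-fluorescence equivalency to triamterene.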

Assay [16] is described as follows: qHTS assay to test for compound auto fluorescence at 535 nm (green) in HepG2 cell free culture (AID 720686).
A short description of assay [17]: qHTS assay to test for compound auto fluorescence at 460 nm (blue) in HepG2 cells (AID 720687). The method in brief:
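HepG2 cells in MEM with 10% FBS, attached overnight at 37 C, were exposed to compound or DMSO for 1 hr at 37 C, 5% CO2. Blue fluorescence was read at 405/460 nm, with triamterene as reference fluorophore.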

The target in assay [18] is Glucocorticoid receptor (Homo sapiens) (UniProt P04150). Nature of the assay: qHTS assay to identify small molecule antagonists of the glucocorticoid receptor (GR) signaling pathway (AID 720692; active = well fitted inhibition curve with a large enough effect in the signal ratio in the repeat runs, not every such curve was filed as active; the % refers to the signal ratio; note: potency is the fitted concentration of half-maximal effect). The method in brief:
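HeLa GR-bla cells; cmpd + dex 5 nM final, 18 h 37 C; LiveBLAzer B/G FRET substrate 2 h RT; fluorescence intensity read. Antagonist mode, qHTS.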

Assay [19] is described as follows: qHTS assay for small molecule disruptors of the mitochondrial membrane potential - cell viability (AID 720634; calls by dose curve;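 note: human HepG2 liver cancer cells; series mostly up to about 83 µM; nearly all actives have a fitted effect of over 20% in size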). The procedure, abridged: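 Cells: HepG2, 2,000/well, attached overnight. Compound 1 hr, 37 C/5% CO2. +m-MPI dye, +CellTiter-Glo 30 min RT. Readout: luminescence (ATP).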
For assay [20], the target named is Glucocorticoid receptor (Homo sapiens) (UniProt P04150). Nature of the assay: qHTS assay to identify small molecule agonists of the glucocorticoid receptor (GR) signaling pathway (AID 720691; active = well fitted activation curve with a large enough effect in the signal ratio in the repeat runs, not every such curve was filed as active; the % refers to the signal ratio; note: potency is the fitted concentration of half-maximal effect). The method in brief: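 Fluorescence intensity from LiveBLAzer B/G FRET substrate (2 h, room temperature) reports beta-lactamase expression driven by the glucocorticoid response element in GR-bla HeLa cells after 18 h compound exposure at 37 C.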
Sequence of Glucocorticoid receptor (Homo sapiens) (P04150 whole entry, looked up): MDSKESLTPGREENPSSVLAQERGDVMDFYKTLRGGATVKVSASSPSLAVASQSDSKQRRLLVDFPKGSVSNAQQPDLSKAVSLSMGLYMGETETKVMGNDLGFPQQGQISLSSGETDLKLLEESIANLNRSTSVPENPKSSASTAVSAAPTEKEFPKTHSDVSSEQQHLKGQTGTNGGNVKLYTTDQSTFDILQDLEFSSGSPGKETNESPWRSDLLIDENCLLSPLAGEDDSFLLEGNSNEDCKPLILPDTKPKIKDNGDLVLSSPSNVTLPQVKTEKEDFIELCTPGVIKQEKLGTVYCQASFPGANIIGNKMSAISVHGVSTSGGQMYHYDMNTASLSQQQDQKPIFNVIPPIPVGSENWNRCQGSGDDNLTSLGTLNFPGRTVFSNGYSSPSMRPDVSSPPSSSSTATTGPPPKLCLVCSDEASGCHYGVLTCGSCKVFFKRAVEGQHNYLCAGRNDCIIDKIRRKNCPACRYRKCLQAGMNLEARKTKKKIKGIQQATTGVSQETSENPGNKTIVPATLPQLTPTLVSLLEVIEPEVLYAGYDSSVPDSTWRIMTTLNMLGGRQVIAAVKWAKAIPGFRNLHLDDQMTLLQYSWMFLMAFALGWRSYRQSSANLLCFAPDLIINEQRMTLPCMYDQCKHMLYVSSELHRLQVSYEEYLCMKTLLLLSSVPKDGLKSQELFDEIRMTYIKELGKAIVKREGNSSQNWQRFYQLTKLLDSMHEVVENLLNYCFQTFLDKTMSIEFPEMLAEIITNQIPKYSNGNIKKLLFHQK

For the compound `CC(=O)CCC(C)C`, the Potency entry in [1], in assay [2], in [3], in assay [4], in assay [5] and in [18] was “inactive” each time. Further, the outcome in [6], in [7], in assay [8], in [9], in [10] and in [11] was inactive. Moreover, the call in [12], in [13], in [14], in [15], in assay [16] and in assay [17] was inactive.
As for `OCCCc1ccccc1`, the Potency entry in [1], in [3], in [4], in assay [19], in assay [5] and in [18] was “inactive” each time. In addition, the compound was called inactive in assay [6], in assay [7], in [8], in [9], in [10] and in [11]. In addition, the call in assay [12], in assay [13], in [14], in [15], in assay [16] and in [17] was inactive.
With `COc1ccc(C(=O)c2ccccc2)c(O)c1`, the Potency result in [1], in [3], in assay [4], in [5] and in [18] was “inactive” each time. Besides, the result in [6], in [7], in assay [8], in assay [9], in assay [10] and in [11] was inactive. For the same compound, the result in [12], in [13], in assay [14], in [15], in assay [16] and in assay [17] was inactive.
Consider `CCCCCCCCCCCCCC(=O)OC(C)C`, for which the Potency entry in [1], in [2], in assay [3], in assay [4], in assay [5] and in [18] was “inactive” each time. Also, the call in [6], in [7], in assay [8], in assay [9], in assay [10] and in assay [11] was inactive. Besides, the call in assay [12], in [13], in assay [14], in [15], in assay [16] and in assay [17] was inactive.
As to `O=C(O)Cc1cccc2ccccc12`, the Potency result in assay [1], in [3], in assay [4] and in [19] was “inactive” each time. Also, the compound was called inactive in assay [6], in assay [7], in assay [8], in [9], in assay [10] and in [11]. The outcome in [12], in assay [13], in assay [14], in assay [15], in [16] and in assay [17] was inactive.
For `Cc1cccc(C)c1O`, the Potency result in assay [1], in [3], in [4] and in assay [5] was “inactive” each time. Besides, the compound was classed as inactive in assay [6], in [7], in assay [8], in [9], in assay [10] and in assay [11]. Moreover, the result in assay [12], in assay [13], in assay [14], in assay [15], in assay [16] and in assay [17] was inactive.
Consider `C[C@]12C[C@H](O)[C@H]3[C@@H](CCC4=CC(=O)CC[C@@]43C)[C@@H]1CC[C@@H]2C(=O)CO`, for which the Potency result in [1], in assay [3], in assay [4], in [19] and in assay [5] was “inactive” in each case. For the same compound, the compound was classed as inactive in assay [6], in assay [7], in assay [8], in assay [9], in [10] and in [11]. For the same compound, the outcome in assay [12], in assay [13], in assay [14], in [15], in assay [16] and in assay [17] was inactive. The Potency is 169 nM (active) and 69.3 nM (active) and 123 nM (active) in assay [20]; 674 nM (active) and 390 nM (active) in assay [18].
For the compound `C/C=C/c1ccc(O)c(OC)c1`, the Potency result in assay [1], in assay [3], in assay [4] and in assay [19] was “inactive” throughout. Further, the Potency in assay [5] was 61.1 µM (active). The call in assay [6], in [7], in [8], in [9], in assay [10] and in [11] was inactive. In addition, the compound was called inactive in [12], in assay [13], in [14], in assay [15], in [16] and in assay [17].
